Source: PubChem BioAssay (National Center for Advancing Translational Sciences (NCATS))
FBPA Giardia inh: inhibitors of Giardia lamblia fructose-1,6-bisphosphate aldolase; A8B2U2; purified Giardia FBPA; Potency, µM (top dose mostly 59.6 µM), hits mostly inhibitors; 0.71% of 290,000 active; AID 2451; also: nearly all actives have a fitted effect of over 55% in size
Target sequence (A8B2U2 whole entry, looked up): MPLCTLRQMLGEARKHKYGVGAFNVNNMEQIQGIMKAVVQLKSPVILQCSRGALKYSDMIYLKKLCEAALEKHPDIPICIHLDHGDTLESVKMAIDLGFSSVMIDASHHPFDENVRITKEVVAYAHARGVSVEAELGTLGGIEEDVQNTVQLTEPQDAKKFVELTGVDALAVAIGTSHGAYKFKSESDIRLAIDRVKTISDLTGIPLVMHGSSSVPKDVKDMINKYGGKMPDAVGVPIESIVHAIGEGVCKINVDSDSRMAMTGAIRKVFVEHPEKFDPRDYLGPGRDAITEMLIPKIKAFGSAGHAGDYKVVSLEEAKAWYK
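40 nM FBPA preincubated 10 min at RT with compound (up to 57.5 uM final), then substrate plus GAPDH/TPI/NAD/arsenate coupling and diaphorase/resazurin added. Fluorescence read after 20 min at RT, 525/598 nm.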
MARV entry inh: blocks Marburg virus binding to or entry into cells; Marburg virus pseudotyped entry inhibition, cell reporter; Potency, µM (top dose mostly 37.8 µM), usual class: inhibitors; 1.8% of 300,000 active; calls by dose curve; tested in HEK293 cells
FMDV antiviral: blocks foot and mouth disease virus; FMDV antiviral cell-based qHTS; Potency, µM (titrated, usually from 57.9 µM), hits mostly inhibitors; 1.2% of 410,000 active; calls by dose curve; tested in HEK293T cells; also: read-out not given here; nearly all actives have a fitted effect of over 45% in size
LASV entry inh: blocks Lassa virus binding to or entry into cells. Lassa virus pseudotype entry inhibition, cell reporter. Potency, µM (titrated, usually from 37.9 µM), usual class: inhibitors. 1.2% of 300,000 active. AID 540256; calls by dose curve; tested in HEK293 cells; also: nearly all actives have a fitted effect of over 50% in size
HCMV antiviral: human cytomegalovirus inhibition. HFF cells, HCMV-luciferase reporter, 72 h; active compounds read low. 4.5% of 410,000 active. activity change, negative = inhibition, % at 57.5 µM. AID 1259415; in the data active = activity change below about -60%; inconclusive = no clear call, values can overlap the other calls; inactive = above about -39%
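Cell-based, HFFs, 1000 cells/well, 16 h 37C; cpds in DMSO + HCMV-luc, MOI 1 PFU/cell; 72 h 37C; OneGlo luminescence after 5 min RT; norm. to buffer vs Salinomycin 10uM.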
HCV inhibitor: blocks hepatitis C virus. Huh7.5.1 HCVcc-Cre infection, luciferase reporter, 44 h. Potency, µM (titrated, usually from 41.8 µM), hits mostly inhibitors. 3.4% of 340,000 active. AID 651820
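HCVcc-Cre virus at an moi near 0.5 was added right after compound to cells cultured 4 h from seeding (1,000 cells/well). Luciferase activity was determined 44 h later, 15 min after substrate addition at RT.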
Hits are given with their value; ! = a repeat was not active; [ ] = remark or other dose. A selection: hits, their analogues and other compounds. The true share with any hit is near 8.3%. Unless noted, calls follow the shape of the dose curve; as a rule, active = well fitted curve in the direction sought with a large enough effect; inconclusive = small, poorly fitted or top-dose-only effect, or another doubt; inactive = no such curve, though single readings can be large; an effect the other way counts as inactive or inconclusive.

OC(COC(c1ccc(Cl)cc1)c1ccc(Cl)cc1)CN1CCc2ccccc2C1 (centres undefined) was read as FBPA Giardia inh inactive, MARV entry inh inconclusive, FMDV antiviral inactive, LASV entry inh inconclusive, HCMV antiviral inactive and HCV inhibitor 13µM.
`CCc1ccc(N2NC(=O)/C(=C/C=C/c3ccco3)C2=O)cc1` gave FBPA Giardia inh inactive, MARV entry inh inactive, FMDV antiviral inactive, LASV entry inh inactive, HCMV antiviral inactive and HCV inhibitor inactive.
CCc1ccc(CNC(=O)c2c(C)oc3ncnc(N4CCOCC4)c23)cc1 was read as FMDV antiviral inconclusive, LASV entry inh inactive and HCMV antiviral -61.
CO[C@H]1COC(=O)[C@@H](C)COC(=O)[C@H](C)NC(=O)C/C=C\[C@H]1C was read as FBPA Giardia inh inactive[12.9 µM].
CCC(C(=O)Nc1ccc(C)c(Cl)c1)n1c(=O)c(-c2ccccc2NC(C)=O)nc2ccccc21 (centres undefined) was read as MARV entry inh inactive, FMDV antiviral inconclusive, LASV entry inh inactive and HCMV antiviral -97.
`N#Cc1cc(-c2ccccc2)nc(Oc2ccccc2)n1` gave FBPA Giardia inh inactive, FMDV antiviral inconclusive, HCMV antiviral inconclusive and HCV inhibitor 10µM.
Screening N#Cc1ccc(NC(=O)CCc2ccc(S(=O)(=O)N3CCOCC3)cc2)cc1 returned FBPA Giardia inh inactive, MARV entry inh inactive, FMDV antiviral 28µM, LASV entry inh inactive, HCMV antiviral inactive and HCV inhibitor inconclusive.
`Cc1cc(C)n2c(Nc3ccc4c(c3)OCCO4)c(-c3ccc(F)cc3)nc2n1` gave FMDV antiviral inactive and HCMV antiviral inactive.
Screening COC(/C(=N/O)c1ccc(Cl)cc1)c1ccccc1 (centres undefined) returned FBPA Giardia inh inactive, MARV entry inh inconclusive, FMDV antiviral inactive, LASV entry inh inconclusive, HCMV antiviral -94 and HCV inhibitor inactive.
Screening Cc1sc2ncnc(N3CCC(C(=O)N(C)CC(=O)Nc4ccccc4Br)CC3)c2c1C returned MARV entry inh inconclusive, FMDV antiviral inconclusive, LASV entry inh inactive, HCMV antiviral -63.0 and HCV inhibitor inconclusive.
For Cc1ccccc1C(=O)Nc1ccc2oc(-c3ccc(Cl)c(Cl)c3)nc2c1 the results were FMDV antiviral inactive, LASV entry inh inactive and HCMV antiviral inactive.
CCOc1ccc(-c2nnn(CC(=O)N3CCCC(C)C3)n2)cc1 (centres undefined) was read as FBPA Giardia inh inactive, FMDV antiviral inactive, HCMV antiviral -70 and HCV inhibitor inactive.
`Nc1ccccc1S(=O)(=O)Nc1cccc2cccnc12` gave FBPA Giardia inh 14µM.
For NC(CO)(CO)CO the results were FBPA Giardia inh inactive.
CCCCNc1c(-c2cccc(-c3cc(C(C)=O)cs3)c2)nc2ccc(C)cn12 was read as FMDV antiviral inconclusive, HCMV antiviral inactive and HCV inhibitor inconclusive.
Screening CCN(CC)S(=O)(=O)c1cccc(C(=O)Nc2ccc(C#N)cc2)c1 returned FBPA Giardia inh inactive, MARV entry inh inactive, FMDV antiviral 25µM, LASV entry inh inconclusive, HCMV antiviral inconclusive and HCV inhibitor inconclusive.
Screening CCn1c(=O)n(CC)c2cc(N3CCCC3)c(NC(=O)c3ccccc3C)cc21 returned FBPA Giardia inh inactive, FMDV antiviral inconclusive, HCMV antiviral inactive and HCV inhibitor inconclusive.
Screening CCOc1ccc(C2=C(C(C)=O)Sc3nnc(C)n3N2C(C)=O)cc1 returned FMDV antiviral inactive, LASV entry inh inconclusive and HCMV antiviral inactive.
Cc1ccc(C(=O)Nc2ccc(Br)cc2)cc1S(=O)(=O)NCc1ccccc1 was read as FMDV antiviral inactive, LASV entry inh inconclusive and HCMV antiviral -69.
For COc1ccc(CCNC(=O)CC(c2ccccc2)c2cc(C)ccc2O)cc1OC (centres undefined) the results were FBPA Giardia inh inactive, FMDV antiviral 17.8µM and HCV inhibitor 10µM.
